Source: PubChem BioAssay
SMARCA2 activ – activators of SMARCA2 function; actives 1% (n = 370,000); MG213 cells, MMTV-luciferase reporter, dexamethasone, overnight; activation, % at 9.1 µM; in the data active = activation above about 7.8%;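 also: 0% = vehicle wells and 100% = reference activator wells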
HSP90 inh – blocks HSP90-mediated luciferase refolding in reticulocyte lysate. Rabbit reticulocyte lysate, luciferase refolding luminescence, 3 h. inhibition, % at 5.6 µM. actives 0.91% (n = 290,000). AID 1789;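 active = inhibition above the screen-wide mean plus 3 SD, computed separately per campaign, cut at about 16% in these data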;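 also: 0% = DMSO wells and 100% = 60 µM geldanamycin wells; inhibitors lower the luminescence because luciferase stays unfolded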
PG9 Ab binder – small molecules binding HIV-1 gp120 antibody PG9; TR-FRET gp120-PG9 antibody binding; inhibition, % at 6.7 µM; actives 0.43% (n = 360,000); AID 624416; in the data active = inhibition above about 8.5%
AI-2 QS mod – Vibrio harveyi AI-2 quorum sensing modulation. Vibrio harveyi JMH597 AI-2 luminescence/OD600 ratio, 9 h; active compounds read low; strain lacks LuxN and CqsS sensors; 0 = neutral-control median. activity change, % at 7.5 µM. actives 0.4% (n = 300,000); in the data active = activity change below about -75%, passing the limit was not always enough; inconclusive = no clear call, values can overlap the other calls;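 also: luminescence divided by OD600 gain over 9 h not by final OD600 alone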
FXN GAA850 act – activators of GAA850 frataxin (FXN) promoter. HEK293 lucGAA850 FXN promoter luciferase reporter, 24 h; percent of 10 µM SAHA response. activation, % at 6 µM. actives 0.56% (n = 360,000). AID 540364;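 active = activation above the average of all compounds screened plus 3 SD, cutoff fixed separately per campaign, cut at about 7.5% in these data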;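 also: 0% = DMSO wells and 100% = 10 µM SAHA wells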
HSF1 inhib – HSF1 inhibition; AID 2098; activity change, negative = inhibition, % at 7.5 µM (by protocol); actives 0.77% (n = 300,000); NIH3T3-HGL HSE-luciferase, MG132-induced, luminescence 8 h; active compounds read low;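 active = more than half of replicate wells show activity change below -50%, luminescence cut by over half; inconclusive = some wells, but at most half, below -50%; inactive = no replicate well below -50%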;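 also: luciferase reports HSF-1 transcriptional activity via heat shock element; 0% = median of DMSO wells and -100% = zero luminescence signal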
GAA30 counter – counter-screen for GAA850 frataxin promoter activators: GAA30 promoter activation | AID 588350 | activation, % at 6 µM | shares compounds with FXN GAA850 act | actives 66% (n = 1,900) | HEK293 lucGAA30 FXN promoter luciferase, 24 h; DMSO = 0%, 5 µM ipriflavone = 100%;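 active = mean activation above the mean of solvent-only control wells plus 3 SD, cut at about 22% in these data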;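 also: counterscreen of GAA850 promoter hits where activity marks nonselective or luminescence artifacts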
FXN GAA850 conf – confirmation of GAA850 frataxin (FXN) promoter activators; HEK293 lucGAA850 FXN promoter luciferase reporter, 24 h; 100% = activation by SAHA; shares compounds with FXN GAA850 act; actives 86% (n = 1,900); AID 588351; activation, % at 6 µM;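 active = mean activation above a set limit taken from the primary screen, cut at about 8% in these data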;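 also: 0% = DMSO wells and 100% = 10 µM SAHA wells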
PG9 bind confirm – confirmation of small molecules binding HIV-1 gp120 antibody PG9. shares compounds with PG9 Ab binder. TR-FRET PG9 antibody binding, biochemical. inhibition, % at 6.7 µM. actives 90% (n = 1,500). AID 651571; in the data active = inhibition above about 9%
PGV04 Ab binding – counter-screen for PG9 binders: binding control antibody PGV04; shares compounds with PG9 Ab binder; TR-FRET PGV04 antibody-gp120 binding, biochemical; inhibition, % at 6.7 µM; actives 95% (n = 1,500); in the data active = inhibition above about 9.5%
SMARCA2 conf – confirmation of SMARCA2 (BRM) function activators; shares compounds with SMARCA2 activ; MG213 cells, MMTV-luciferase with dexamethasone, luminescence, overnight; MG213 cells expressing E1A, Rb sequestered; DMSO wells 0%, reference activator 100%; actives 30% (n = 3,500); activation, % at 9.1 µM;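 active = activation above its plate's cutoff, the mean activation of tested wells plus 3 SD, cut at about 7.9% in these data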
GAL4-VP16 Luc – activates GAL4-VP16 luciferase, flagging SMARCA2 activator hits | shares compounds with SMARCA2 activ | HEK293 GAL4-VP16 pG5luc reporter, luciferase luminescence; scaled: DMSO wells 0%, SAHA wells 100% | activation, % at 9.1 µM | actives 41% (n = 3,500) | AID 686939;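 active = activation above the solvent-only control well mean plus 3 SD, averaged across control plates, cut at about 5.2% in these data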
Starred values were filed as active, the others as inactive; u = inconclusive; x = no result shown. Most compounds without a hit are left out; they make up all but 3.4% or so of the library.

SMILES	SMARCA2 activ	HSP90 inh	PG9 Ab binder	AI-2 QS mod	FXN GAA850 act	HSF1 inhib	GAA30 counter	FXN GAA850 conf	SMARCA2 conf	GAL4-VP16 Luc	others
CCOc1ccc2nc(C)cc(Nc3cccc([N+](=O)[O-])c3)c2c1	14*	-1	-6	20	7.7*	7	26*	20*	32*	3
O=C(Nc1sc2c(c1C(=O)NCc1ccco1)CCCC2)c1ccc2c(c1)OCO2	8.9*	-2	15*	34	10*	18	69*	31*	4	8.3*	PG9 bind confirm=8.6*;PGV04 Ab binding=20*
Cc1ccc(/C=C/C(=O)NC2CCCCCCC2)o1	8.0*	0	2	12	11*	4	99*	49*	20*	4
COc1ccc(C2CC(c3cccs3)=NN2C(=O)CCCC(=O)O)cc1OC (stereo not drawn)	-1	x	1	x	0	x	x	x	x	x
Clc1ccc2c(c1)-c1ccccc1C1=NCCN12	16*	x	0	x	33*	x	-1	139*	313*	5
CCOC(=O)c1nc(S(C)(=O)=O)ncc1Cl	34*	6	-3	22	41*	x	63*	73*	-1	4
Cc1cc(C)c2c(N)c3cccc(C)c3nc2n1	28*	3	-1	14	8.0*	4	12	143*	347*	6.1*
COc1ccc2c(c1)oc(=O)c1cc(OC)ccc12	9.1*	-3	0	0	7.9*	22	122*	44*	20*	6.5*
O=C(O)CSc1nnc2c(n1)[nH]c1ccccc12	-2	-2	-3	47	2	-5	x	x	x	x
O=C(N/N=C/c1ccccn1)c1cccc([N+](=O)[O-])c1	11*	1	-1	43	9.2*	0	-38	7	2	4
O=C1c2cccc3c(N4CCCCC4)ccc(c23)C(=O)N1CCO	8.5*	-3	-4	9	8.3*	83	88*	33*	7.8*	8.6*
O=C(NCCC1=CCCCC1)c1coc(=O)c(Br)c1	20*	2	46*	-70	17*	22	-3	26*	-1	5.5*	PG9 bind confirm=57*;PGV04 Ab binding=64*
Nc1[nH]c(C(=O)c2ccccc2)c(-c2ccc(Cl)cc2)c1C(=O)c1c[nH]c2cc(F)ccc12	-4	x	-1	x	x	x	x	x	x	x
Cc1ccc(C)c(C(=O)COC(=O)c2n[nH]c3ccccc23)c1	2	x	-1	x	1	x	x	x	x	x
Cc1cc(C(F)(F)F)n2ncc(-c3ccc(F)cc3)c2n1	-2	2	2	8	0	-1	x	x	x	x
O=C1N(c2ccccc2)CC2C(c3ccccc3)C(c3ccccc3)N3CCCC123 (stereo not drawn)	-4	x	x	x	x	x	x	x	x	x
CCCN1C(=O)c2n[nH]c(C(C)C)c2C1c1cccc(C(F)(F)F)c1 (stereo not drawn)	0	x	0	x	x	x	x	x	x	x
O=C(NCCc1ccccc1)c1coc(=O)c(Br)c1	27*	-2	0	-59	8.0*	24	-2	21*	-9	5
